Laboratory results reported in PubChem BioAssay.
Values without a mark were called inactive. For some of these results: Potency and affinity values are given separately. The source made the active and inactive calls. Unless noted, no rule for the calls is given here.

How the values were obtained:
[1] = antimalarial activity against Dd2 strain (AID 2302;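 active = growth inhibition above 50% at the single 2 µM test dose, taken to imply half-maximal potency below 2 µM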;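 also: 0% = DMSO untreated growth and 100% = chloroquine plus artemisinin killed control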); settings: P. falciparum Dd2 in RBCs, LDH growth readout, 72 h; at 2 µM; active compounds read high
[2] = HepG2 cytotoxicity, primary screen, cytotoxicity control for P. falciparum antimalarial project, cell-based, ATP luminescence (AID 2303;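 active = inhibition above 50%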;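 also: 0% = DMSO wells and 100% = digitonin-killed cells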); settings: HepG2 viability, 24-48 h, at 10 µM, active compounds read high
[3] = molecular target: L-lactate dehydrogenase (Plasmodium falciparum (isolate CDC / Honduras)) (UniProt Q27743); experiment: PfLDH activity inhibition – cell lysate, 3D7 strain, counter-screen for P. falciparum growth inhibition project (AID 2304);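 also: 0% = vehicle and 100% = reference inhibitor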; settings: P. falciparum 3D7 crude extract, LDH APAD/NBT absorbance; at 2 µM; active compounds read high
[4] = inhibition of 3D7 malaria parasite growth – strain 3D7 (AID 2306);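 also: 0% = DMSO wells and 100% = chloroquine plus artemisinin control wells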; settings: P. falciparum 3D7 erythrocytic growth, LDH absorbance, 72 h; at 2 µM; active compounds read high
[5] = molecular target: Plasmodium falciparum protein kinase 6 (PK6, PF3D7_1337100) (UniProt Q8IDW1); experiment: PfPK6 kinase inhibitors, biochemical, TCAMS library (AID 1159586); settings: recombinant PfPK6, Kinase-Glo ATP depletion luminescence
[6] = molecular target: Protein kinase 7 (PK7), Plasmodium falciparum 3D7 (PF3D7_0213400) (UniProt Q7YTF7); experiment: inhibition of Plasmodium PK7 catalytic activity – biochemical, TCAMS antimalarial set, Kinase-Glo luminescence (AID 1159587); settings: recombinant PfPK7, Kinase-Glo ATP depletion luminescence
[7] = molecular target: Calcium-dependent protein kinase 4 (Plasmodium falciparum (isolate 3D7)) (UniProt Q8IBS5); experiment: PfCDPK4 kinase inhibitors, biochemical, TCAMS library (AID 1159588; cut-off not given, nearly all actives have IC50 up to about 0.91 µM); settings: recombinant PfCDPK4, Kinase-Glo ATP depletion luminescence
Calcium-dependent protein kinase 4 (Plasmodium falciparum (isolate 3D7)), sequence (Q8IBS5 whole entry, looked up): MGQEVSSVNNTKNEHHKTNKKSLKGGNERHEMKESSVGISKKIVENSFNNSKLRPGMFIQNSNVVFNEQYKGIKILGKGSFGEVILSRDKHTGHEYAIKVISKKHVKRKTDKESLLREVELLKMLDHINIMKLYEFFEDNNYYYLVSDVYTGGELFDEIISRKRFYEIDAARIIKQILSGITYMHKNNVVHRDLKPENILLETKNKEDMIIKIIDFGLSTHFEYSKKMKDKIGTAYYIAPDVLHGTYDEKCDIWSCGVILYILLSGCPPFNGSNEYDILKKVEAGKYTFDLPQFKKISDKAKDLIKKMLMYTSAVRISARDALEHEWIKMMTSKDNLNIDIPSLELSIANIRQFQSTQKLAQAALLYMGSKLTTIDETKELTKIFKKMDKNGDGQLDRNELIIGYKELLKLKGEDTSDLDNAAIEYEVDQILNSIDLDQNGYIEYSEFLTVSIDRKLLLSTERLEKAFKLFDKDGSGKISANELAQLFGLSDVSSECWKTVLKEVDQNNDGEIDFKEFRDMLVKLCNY

Protein kinase 7 (PK7), Plasmodium falciparum 3D7 (PF3D7_0213400), sequence (Q7YTF7 1-343): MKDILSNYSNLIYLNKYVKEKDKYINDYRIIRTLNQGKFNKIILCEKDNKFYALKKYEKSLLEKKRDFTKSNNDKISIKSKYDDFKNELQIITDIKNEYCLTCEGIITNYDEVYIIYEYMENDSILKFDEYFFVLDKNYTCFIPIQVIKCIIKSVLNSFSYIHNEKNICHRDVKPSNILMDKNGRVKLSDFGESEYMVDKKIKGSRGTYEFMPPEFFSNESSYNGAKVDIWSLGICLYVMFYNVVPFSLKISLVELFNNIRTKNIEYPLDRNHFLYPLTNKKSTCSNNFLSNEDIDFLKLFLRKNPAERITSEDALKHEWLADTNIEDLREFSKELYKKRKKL
Plasmodium falciparum protein kinase 6 (PK6, PF3D7_1337100), sequence (Q8IDW1 1-305): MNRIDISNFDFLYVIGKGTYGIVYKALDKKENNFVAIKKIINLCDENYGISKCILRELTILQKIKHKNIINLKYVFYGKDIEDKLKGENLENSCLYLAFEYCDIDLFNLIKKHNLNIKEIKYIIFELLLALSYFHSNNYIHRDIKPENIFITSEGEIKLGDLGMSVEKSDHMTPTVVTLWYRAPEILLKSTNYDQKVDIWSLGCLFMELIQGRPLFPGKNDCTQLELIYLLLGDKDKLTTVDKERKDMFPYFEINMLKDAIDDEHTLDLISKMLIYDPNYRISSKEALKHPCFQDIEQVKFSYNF
L-lactate dehydrogenase (Plasmodium falciparum (isolate CDC / Honduras)), sequence (Q27743 whole entry, looked up): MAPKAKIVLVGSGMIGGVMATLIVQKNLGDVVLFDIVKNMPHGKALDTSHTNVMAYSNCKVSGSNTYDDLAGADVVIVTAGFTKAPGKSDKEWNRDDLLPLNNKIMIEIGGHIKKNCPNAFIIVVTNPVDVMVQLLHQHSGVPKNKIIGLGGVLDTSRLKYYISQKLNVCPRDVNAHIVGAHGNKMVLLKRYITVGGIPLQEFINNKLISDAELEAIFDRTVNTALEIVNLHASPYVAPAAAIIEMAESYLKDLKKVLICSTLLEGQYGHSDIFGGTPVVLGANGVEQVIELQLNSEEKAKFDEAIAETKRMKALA

Row | Structure (SMILES) | growth inhibition [1] | inhibition [2] | inhibition [3] [%] | growth inhibition [4] | outcome [5] | outcome [6] | outcome [7]
1 | O=C(Nc1cccc(-c2nn3ncccc3c2-c2ccnc(Nc3ccccc3)n2)c1)c1c(F)cccc1F | 96% (active) | 51% (active) | 0 | 98% (active) | inactive | inactive | –
2 | N#CCc1ccc(Nc2nccc(Nc3ccc(Oc4ccccc4)cc3)n2)cc1 | 47% | -1% | 6 | 98% (active) | inactive | inactive | inactive
3 | CCn1c(-c2nonc2N)nc2c(-c3ccccc3)ncc(OCCCCNCCc3ncc[nH]3)c21 | 42% | 34% | -1 | 92% (active) | inactive | inactive | –
4 | NS(=O)(=O)c1cccc(Nc2nc(N[C@@H]3CCNC3)nc3cc[nH]c(=O)c23)c1 | 98% (active) | 7% | 0 | 99% (active) | inactive | inactive | –
5 | CCn1c(-c2nonc2N)nc2c(-c3ccccc3)ncc(OCCCNCCCN3CCOCC3)c21 | 91% (active) | 28% | -7 | 100% (active) | inactive | inactive | –
6 | CNC(=O)c1ccccc1Nc1nc(Nc2ccc(C(=O)O)cc2)ncc1Cl | 92% (active) | 60% (active) | -2 | 92% (active) | inactive | inactive | inactive
7 | Oc1cccc(Nc2ccnc3cc(-c4ccncc4)ccc23)c1 | 99% (active) | 8% | 1 | 101% (active) | inactive | inactive | inactive
8 | c1ccc(Oc2ccc(Nc3ccnc(Nc4ccc5cn[nH]c5c4)n3)cc2)cc1 | 33% | 6% | -7 | 94% (active) | inactive | inactive | inactive
9 | NCC1(c2nc(-c3ccc(Cl)c(O)c3)c(-c3ccncc3)[nH]2)CCCCC1 | 98% (active) | 48% | -2 | 98% (active) | inactive | inactive | inactive
10 | COCCNCc1cccc(-c2ccc3c(Nc4ccc(Oc5cccnc5)cc4)ccnc3c2)c1 | 99% (active) | 58% (active) | -5 | 100% (active) | inactive | inactive | inactive
11 | CC(C)(CN)c1cc(-c2ccc(Cl)c(O)c2)c(-c2ccncc2)o1 | 97% (active) | 44% | 7 | 92% (active) | inactive | inactive | –
12 | O=C(NCCCN1CCOCC1)c1cccc(Nc2nccc(Nc3ccc(Oc4ccccc4)cc3)n2)c1 | 22% | 34% | -9 | 98% (active) | inactive | inactive | inactive
13 | CCCN1CCN(CCNC(=O)c2cccc(Nc3nccc(Nc4ccc(Oc5ccccc5)cc4)n3)c2)CC1 | 96% (active) | 56% (active) | -7 | 99% (active) | inactive | inactive | inactive
14 | CS(=O)(=O)CCNCc1cccc(-c2ccc3c(Nc4ccc(Oc5cccnc5)cc4)ccnc3c2)c1 | 99% (active) | 27% | 4 | 101% (active) | inactive | inactive | inactive
15 | CN1CCC=C(C(=O)NCC(C)(C)c2nc(-c3ccc(Cl)c(O)c3)c(-c3ccncc3)[nH]2)C1 | 96% (active) | 39% | -1 | 96% (active) | inactive | inactive | inactive
16 | CN(C)CCN(C)Cc1ccc(-c2ccc3c(Nc4ccc(Cl)cc4F)ccnc3c2)o1 | 76% (active) | 20% | 1 | 100% (active) | inactive | inactive | inactive
17 | COc1cccc(CNCC(C)(C)c2nc(-c3ccc(Cl)c(O)c3)c(-c3ccncc3)[nH]2)c1 | 98% (active) | 74% (active) | -9 | 101% (active) | inactive | inactive | inactive
18 | O=c1[nH]ccc2nc(N[C@@H]3CCNC3)nc(Nc3cc(Cl)cc(Cl)c3)c12 | 99% (active) | 99% (active) | -2 | 101% (active) | inactive | inactive | –
19 | Oc1cccc(Nc2ccnc3cc(-c4nccs4)ccc23)c1 | – | -10% | -7 | 98% (active) | inactive | inactive | inactive
20 | CCn1c(-c2nonc2N)nc2c(-c3cccc(NC(=O)NC45CC6CC(CC(C6)C4)C5)c3)ncc(OCCCN)c21 | 63% (active) | 100% (active) | -2 | 94% (active) | inactive | inactive | –
21 | NC[C@H](CC1CCCCC1)NC(=O)c1ccc(-c2ccnc3[nH]ccc23)s1 | 4% | 39% | 5 | 98% (active) | inactive | inactive | –
22 | CC(C)(CNC(=O)C1CCN(Cc2ccc(Cl)cc2)CC1)c1nc(-c2ccc(Cl)c(O)c2)c(-c2ccncc2)[nH]1 | 83% (active) | 36% | -6 | 100% (active) | inactive | inactive | inactive
